How the values were obtained:
Assay in all cases: log2 ratio of Biotin-Ahx-Ub-VS probe labelling (fragment/DMSO); higher = less target engagement (more negative = stronger competition), active = hit call of the paper (q ≤ 0.05, log2 ratio ≤ -1)
Conditions in all cases: compound concentration: 200 uM; treatment time: 3 h
[1] = biological target: USP34 (UniProt Q70CQ2)
Outline: (§1)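 The table lists average log2 ratios of fragment over vehicle, from an unpaired t-test on global-median-normalised Spectronaut label-free quantities. Proteins with ≥2 unique peptides were used. Samples were HEK293T lysate (495 µg) treated in triplicate with fragment at 200 µM or vehicle for 3 h, then with Biotin-Ahx-Ub-VS (0.5 µM final) for 1 h, with labelled DUBs NeutrAvidin-enriched and run by diaPASEF LC-MS/MS.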

[2] = biological target: T1, USP36 (UniProt Q9P275)
T1 sequence (whole entry): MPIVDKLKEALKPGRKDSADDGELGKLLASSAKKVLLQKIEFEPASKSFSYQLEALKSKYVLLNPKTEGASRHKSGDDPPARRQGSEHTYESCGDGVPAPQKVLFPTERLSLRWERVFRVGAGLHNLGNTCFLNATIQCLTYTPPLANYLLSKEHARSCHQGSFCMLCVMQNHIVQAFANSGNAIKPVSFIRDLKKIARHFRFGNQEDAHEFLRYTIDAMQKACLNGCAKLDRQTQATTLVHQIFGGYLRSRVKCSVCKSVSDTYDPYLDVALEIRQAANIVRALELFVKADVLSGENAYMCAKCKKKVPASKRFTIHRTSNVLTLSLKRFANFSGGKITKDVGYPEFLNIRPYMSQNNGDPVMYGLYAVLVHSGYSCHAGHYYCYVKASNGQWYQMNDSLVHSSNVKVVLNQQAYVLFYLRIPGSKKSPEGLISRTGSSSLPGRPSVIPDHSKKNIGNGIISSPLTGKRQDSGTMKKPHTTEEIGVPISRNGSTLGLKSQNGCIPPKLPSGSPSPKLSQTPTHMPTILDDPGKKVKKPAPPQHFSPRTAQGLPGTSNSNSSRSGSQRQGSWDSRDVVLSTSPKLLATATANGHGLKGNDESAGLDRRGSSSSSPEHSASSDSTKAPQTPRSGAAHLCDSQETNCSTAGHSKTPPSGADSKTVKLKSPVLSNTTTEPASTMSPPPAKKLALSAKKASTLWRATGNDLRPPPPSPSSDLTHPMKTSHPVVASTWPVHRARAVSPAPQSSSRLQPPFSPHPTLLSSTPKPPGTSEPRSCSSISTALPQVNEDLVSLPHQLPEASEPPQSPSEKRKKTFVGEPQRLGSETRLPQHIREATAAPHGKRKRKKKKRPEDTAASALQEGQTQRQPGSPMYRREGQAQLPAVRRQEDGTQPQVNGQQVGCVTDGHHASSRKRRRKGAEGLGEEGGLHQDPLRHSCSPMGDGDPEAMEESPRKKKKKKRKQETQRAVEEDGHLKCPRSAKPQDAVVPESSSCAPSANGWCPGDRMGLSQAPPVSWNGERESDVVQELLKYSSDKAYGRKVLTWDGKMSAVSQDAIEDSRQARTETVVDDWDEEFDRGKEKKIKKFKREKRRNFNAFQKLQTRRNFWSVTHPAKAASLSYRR
Outline: as §1

[3] = biological target: T2, USP38 (UniProt Q8NB14)
T2 sequence (whole entry): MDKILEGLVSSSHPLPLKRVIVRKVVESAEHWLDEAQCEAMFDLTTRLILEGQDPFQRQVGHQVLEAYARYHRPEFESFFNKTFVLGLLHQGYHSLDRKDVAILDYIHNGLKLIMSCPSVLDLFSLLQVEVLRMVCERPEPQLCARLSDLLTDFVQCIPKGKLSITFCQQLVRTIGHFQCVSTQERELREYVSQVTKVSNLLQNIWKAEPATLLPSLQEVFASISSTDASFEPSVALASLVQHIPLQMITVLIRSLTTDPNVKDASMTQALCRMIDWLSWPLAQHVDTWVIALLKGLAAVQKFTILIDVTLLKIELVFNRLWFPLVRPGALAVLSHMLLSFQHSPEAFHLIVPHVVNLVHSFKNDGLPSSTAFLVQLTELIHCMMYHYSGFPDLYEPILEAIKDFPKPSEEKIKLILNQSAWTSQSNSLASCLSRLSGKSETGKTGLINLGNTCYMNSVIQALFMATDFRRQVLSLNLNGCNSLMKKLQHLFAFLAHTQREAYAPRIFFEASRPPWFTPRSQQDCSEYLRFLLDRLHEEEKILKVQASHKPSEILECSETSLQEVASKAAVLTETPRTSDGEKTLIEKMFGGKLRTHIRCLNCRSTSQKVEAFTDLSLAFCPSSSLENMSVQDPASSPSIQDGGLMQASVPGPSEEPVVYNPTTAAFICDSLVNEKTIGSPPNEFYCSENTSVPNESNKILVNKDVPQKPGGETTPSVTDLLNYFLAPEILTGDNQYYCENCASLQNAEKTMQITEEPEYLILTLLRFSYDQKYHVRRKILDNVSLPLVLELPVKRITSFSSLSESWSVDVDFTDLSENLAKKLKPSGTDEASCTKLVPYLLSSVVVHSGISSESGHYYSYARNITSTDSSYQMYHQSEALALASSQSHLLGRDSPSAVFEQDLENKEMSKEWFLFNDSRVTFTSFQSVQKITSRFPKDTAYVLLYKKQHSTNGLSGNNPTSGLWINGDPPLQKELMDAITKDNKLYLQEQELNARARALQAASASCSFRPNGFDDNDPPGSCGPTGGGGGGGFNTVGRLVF
Outline: as §1

[4] = biological target: T3, USP39 (UniProt Q53GS9)
T3 sequence (whole entry): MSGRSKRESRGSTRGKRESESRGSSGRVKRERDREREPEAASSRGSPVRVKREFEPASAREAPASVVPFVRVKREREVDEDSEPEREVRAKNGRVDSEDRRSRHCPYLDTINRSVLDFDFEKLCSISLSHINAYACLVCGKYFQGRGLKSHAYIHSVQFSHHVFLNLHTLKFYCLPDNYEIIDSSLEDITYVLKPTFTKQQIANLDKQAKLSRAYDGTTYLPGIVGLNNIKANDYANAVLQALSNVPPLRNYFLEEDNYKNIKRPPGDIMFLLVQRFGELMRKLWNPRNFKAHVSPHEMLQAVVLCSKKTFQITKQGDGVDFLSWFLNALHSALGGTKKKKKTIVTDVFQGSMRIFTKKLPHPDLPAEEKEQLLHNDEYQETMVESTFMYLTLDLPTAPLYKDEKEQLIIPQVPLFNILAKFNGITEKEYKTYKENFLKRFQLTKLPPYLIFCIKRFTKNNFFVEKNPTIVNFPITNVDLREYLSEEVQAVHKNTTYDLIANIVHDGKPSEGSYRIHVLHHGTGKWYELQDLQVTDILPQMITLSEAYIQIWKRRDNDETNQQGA
Outline: as §1

[5] = biological target: T4, USP4 (UniProt Q13107)
T4 sequence (whole entry): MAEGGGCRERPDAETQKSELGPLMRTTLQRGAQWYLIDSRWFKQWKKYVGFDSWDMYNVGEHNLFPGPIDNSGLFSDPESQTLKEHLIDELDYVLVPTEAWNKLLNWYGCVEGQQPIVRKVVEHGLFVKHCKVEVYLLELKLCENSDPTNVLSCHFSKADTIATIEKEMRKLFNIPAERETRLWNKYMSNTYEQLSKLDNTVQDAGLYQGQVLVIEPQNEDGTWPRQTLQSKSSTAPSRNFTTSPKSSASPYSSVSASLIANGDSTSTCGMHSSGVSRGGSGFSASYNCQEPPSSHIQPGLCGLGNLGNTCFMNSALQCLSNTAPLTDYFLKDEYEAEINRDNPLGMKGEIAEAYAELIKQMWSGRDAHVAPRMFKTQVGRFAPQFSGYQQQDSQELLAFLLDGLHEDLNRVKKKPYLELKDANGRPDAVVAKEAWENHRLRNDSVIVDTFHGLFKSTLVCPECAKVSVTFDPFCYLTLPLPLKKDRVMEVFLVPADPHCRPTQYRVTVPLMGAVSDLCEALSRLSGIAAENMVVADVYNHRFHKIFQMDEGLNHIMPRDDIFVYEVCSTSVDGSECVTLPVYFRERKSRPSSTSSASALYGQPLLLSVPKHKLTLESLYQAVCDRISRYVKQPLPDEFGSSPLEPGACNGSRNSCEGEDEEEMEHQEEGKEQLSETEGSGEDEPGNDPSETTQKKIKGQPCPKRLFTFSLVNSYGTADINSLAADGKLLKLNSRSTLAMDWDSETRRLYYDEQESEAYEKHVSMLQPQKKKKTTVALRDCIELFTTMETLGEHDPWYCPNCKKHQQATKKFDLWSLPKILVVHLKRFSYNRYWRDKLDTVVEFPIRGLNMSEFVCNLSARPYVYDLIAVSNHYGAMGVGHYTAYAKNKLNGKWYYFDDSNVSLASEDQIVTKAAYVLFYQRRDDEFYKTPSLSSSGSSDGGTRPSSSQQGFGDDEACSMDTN
Outline: as §1

Measured: log2 ratio of Biotin-Ahx-Ub-VS probe labelling

USP34, sequence (Q70CQ2 whole entry, the tested form may be a part): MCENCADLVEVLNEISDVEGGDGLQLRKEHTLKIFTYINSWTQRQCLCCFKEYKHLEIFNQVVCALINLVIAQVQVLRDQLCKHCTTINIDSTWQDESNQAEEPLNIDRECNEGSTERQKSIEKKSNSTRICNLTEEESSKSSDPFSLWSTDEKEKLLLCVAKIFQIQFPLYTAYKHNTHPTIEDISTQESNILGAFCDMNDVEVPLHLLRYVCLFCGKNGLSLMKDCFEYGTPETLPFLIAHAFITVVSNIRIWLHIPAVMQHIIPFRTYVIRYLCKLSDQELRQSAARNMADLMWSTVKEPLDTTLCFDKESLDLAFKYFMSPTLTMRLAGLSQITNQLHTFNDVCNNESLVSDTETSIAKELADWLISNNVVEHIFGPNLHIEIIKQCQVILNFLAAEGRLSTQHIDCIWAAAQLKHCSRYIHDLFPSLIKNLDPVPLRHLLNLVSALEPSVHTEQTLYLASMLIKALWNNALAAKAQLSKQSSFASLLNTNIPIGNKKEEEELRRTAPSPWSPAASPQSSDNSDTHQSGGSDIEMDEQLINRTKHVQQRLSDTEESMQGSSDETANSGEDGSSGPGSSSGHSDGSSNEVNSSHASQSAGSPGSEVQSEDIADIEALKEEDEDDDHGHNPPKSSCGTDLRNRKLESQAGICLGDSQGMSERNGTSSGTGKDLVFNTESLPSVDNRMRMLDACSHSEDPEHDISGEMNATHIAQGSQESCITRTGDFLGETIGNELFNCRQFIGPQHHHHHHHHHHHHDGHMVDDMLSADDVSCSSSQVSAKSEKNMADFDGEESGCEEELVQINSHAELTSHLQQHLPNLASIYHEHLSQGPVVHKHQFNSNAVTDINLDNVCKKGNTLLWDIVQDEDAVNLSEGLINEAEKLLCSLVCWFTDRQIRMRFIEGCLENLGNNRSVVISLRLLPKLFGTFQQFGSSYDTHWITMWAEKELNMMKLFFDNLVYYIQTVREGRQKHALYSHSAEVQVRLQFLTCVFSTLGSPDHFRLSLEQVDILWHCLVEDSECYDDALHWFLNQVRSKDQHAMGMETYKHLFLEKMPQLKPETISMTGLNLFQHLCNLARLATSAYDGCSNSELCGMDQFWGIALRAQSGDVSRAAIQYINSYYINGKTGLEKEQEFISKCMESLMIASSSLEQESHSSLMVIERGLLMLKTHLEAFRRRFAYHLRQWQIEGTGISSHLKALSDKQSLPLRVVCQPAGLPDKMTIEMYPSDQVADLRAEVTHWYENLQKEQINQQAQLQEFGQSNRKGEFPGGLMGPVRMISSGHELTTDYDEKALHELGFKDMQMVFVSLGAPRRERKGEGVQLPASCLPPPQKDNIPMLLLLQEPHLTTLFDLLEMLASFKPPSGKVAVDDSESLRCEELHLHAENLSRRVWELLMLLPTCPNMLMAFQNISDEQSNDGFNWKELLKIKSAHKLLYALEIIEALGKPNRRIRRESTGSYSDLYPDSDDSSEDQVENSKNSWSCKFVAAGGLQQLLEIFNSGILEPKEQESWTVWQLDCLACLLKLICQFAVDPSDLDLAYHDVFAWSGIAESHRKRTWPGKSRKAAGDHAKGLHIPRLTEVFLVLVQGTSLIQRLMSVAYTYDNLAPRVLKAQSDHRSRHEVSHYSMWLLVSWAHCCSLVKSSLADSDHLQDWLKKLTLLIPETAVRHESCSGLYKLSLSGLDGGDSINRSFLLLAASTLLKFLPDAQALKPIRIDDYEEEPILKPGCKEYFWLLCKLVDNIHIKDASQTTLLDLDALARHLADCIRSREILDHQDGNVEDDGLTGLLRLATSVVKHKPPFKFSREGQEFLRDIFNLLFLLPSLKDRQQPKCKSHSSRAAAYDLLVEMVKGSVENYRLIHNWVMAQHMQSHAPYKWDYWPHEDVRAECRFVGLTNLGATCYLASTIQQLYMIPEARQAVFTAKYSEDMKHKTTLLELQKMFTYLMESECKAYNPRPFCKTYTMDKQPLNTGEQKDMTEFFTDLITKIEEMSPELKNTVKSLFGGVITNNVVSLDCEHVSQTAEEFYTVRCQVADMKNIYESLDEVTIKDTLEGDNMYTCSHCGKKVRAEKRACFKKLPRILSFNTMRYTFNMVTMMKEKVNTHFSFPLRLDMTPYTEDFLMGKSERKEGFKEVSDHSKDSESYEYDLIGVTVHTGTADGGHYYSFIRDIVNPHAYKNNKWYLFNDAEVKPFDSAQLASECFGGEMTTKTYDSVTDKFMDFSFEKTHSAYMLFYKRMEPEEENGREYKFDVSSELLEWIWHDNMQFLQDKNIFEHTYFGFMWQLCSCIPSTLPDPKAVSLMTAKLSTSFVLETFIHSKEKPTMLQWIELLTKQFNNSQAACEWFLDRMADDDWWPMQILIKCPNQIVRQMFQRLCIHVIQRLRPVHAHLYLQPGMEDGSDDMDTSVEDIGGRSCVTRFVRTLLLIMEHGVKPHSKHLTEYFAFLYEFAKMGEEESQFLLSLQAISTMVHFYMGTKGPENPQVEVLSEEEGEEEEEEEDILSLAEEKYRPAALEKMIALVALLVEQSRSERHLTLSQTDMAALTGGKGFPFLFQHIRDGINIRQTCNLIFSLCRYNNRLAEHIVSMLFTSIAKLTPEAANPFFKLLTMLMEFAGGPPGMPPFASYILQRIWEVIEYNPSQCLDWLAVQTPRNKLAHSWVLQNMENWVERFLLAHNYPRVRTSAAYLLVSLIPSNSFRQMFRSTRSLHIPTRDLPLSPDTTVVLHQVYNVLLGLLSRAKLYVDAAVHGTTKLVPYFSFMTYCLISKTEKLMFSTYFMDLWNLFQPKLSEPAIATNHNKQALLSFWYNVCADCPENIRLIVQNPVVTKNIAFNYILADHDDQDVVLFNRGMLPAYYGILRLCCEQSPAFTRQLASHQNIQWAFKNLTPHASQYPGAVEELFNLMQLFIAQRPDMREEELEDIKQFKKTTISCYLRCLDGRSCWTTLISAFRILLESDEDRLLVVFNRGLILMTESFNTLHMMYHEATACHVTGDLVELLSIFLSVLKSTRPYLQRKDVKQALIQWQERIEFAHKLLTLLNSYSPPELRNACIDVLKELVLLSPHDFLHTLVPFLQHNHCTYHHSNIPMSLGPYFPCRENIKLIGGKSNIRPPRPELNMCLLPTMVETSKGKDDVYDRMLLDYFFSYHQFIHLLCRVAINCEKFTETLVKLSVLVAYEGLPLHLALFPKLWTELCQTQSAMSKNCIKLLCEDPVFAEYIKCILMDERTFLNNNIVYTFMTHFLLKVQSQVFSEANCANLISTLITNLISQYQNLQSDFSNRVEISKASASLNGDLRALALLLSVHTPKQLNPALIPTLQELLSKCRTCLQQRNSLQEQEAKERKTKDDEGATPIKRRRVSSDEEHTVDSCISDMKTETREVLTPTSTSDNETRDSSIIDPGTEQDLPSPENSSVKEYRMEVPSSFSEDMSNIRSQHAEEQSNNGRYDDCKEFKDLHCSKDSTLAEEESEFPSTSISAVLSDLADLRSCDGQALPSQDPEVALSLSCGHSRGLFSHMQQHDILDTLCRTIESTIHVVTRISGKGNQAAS

O=C(CCl)N1CCc2nc[nH]c2C1c1ccc(Cl)cc1 (stereo not given)
inactive: [1] -0.355 | [2] -0.00322 | [3] -0.0469 | [4] 0.0317 | [5] -0.375

From the supplement of paper PMC11732987, “Enantioselective OTUD7B fragment discovery through chemoproteomics screening and high-throughput optimisation” (Communications Chemistry, 2025)
